Screening results: PubChem BioAssay, National Center for Advancing Translational Sciences (NCATS)
BAZ2B inh: blocks human BAZ2B; AlphaScreen BAZ2B-H3K14Ac peptide displacement; Potency, µM (doses to about 114 µM), for the others: top-dose activity change, negative = inhibition, most hits filed as inhibitors; 4.4% of 360,000 active; AID 504333; also: % is scaled to controls: 0 for no effect and ±100 for the full control effect; nearly all actives have a fitted effect of over 60% in size
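AlphaScreen displacement: compounds (up to 110uM) incubated 30 min at room temperature with a preformed 50 nM BAZ2B/50 nM biotinylated H3K14Ac peptide complex in PBS pH 7.4 with Tween-20. Donor and acceptor beads at 10 ug/mL final added, 20 min light-protected before reading.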
HP1b binding inh: blocks HP1-beta chromodomain binding to methylated histone tails; 0.56% of 390,000 active; AlphaScreen HP1-beta / biotin-H3K9me3 peptide binding; Potency, µM (series often up to 114 µM), for the others: at the highest dose activity change, negative = inhibition, most hits filed as inhibitors; AID 540317; P83916; also: nearly all actives have a fitted effect of over 70% in size
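HP1-beta protein (50 nM final) preincubated 30 min at room temperature with biotinylated H3(1-18)K9me3 peptide (50 nM) in PBS pH 7.4, 0.01% Tween-20, then compound added for 30 min. AlphaScreen streptavidin donor/nickel chelate acceptor beads (10 ug/mL final), 30 min dark, luminescence read.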
GLS inhibitor: inhibitors of human glutaminase (GLS). O94925. GLS enzymatic activity, qHTS titration. Potency, µM (highest dose often 45.5 µM), inactives show at the top dose activity change, negative = inhibition, actives largely listed as inhibitors. 0.21% of 410,000 active. AID 624170; also: % is scaled to controls: 0 for no effect and ±100 for the full control effect
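hKGA; 45 mM KH2PO4 pH 8.2 + 0.02% Tween-20; cpd via pin tool; 1 mM Gln soln; GluOx/HRP/Amplex Red; RT 30 min; fluor. t0 & final.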
JMJD2A Tudor: inhibitors of human JMJD2A Tudor domain; O75164; AlphaScreen JMJD2A-Tudor / H3K4me3 peptide binding; Potency, µM (highest dose often 114 µM), for the others: at the highest dose activity change, negative = inhibition, hits mostly inhibitors; 4.4% of 390,000 active; AID 504339; also: % is scaled to controls: 0 for no effect and ±100 for the full control effect; nearly all actives have a fitted effect of over 50% in size
L3MBTL1 inh: blocks human L3MBTL1. Potency, µM (titrated, usually from 57.1 µM), for inactives: at the highest dose activity, negative = inhibition, hits mostly inhibitors. 0.66% of 230,000 active. AlphaScreen L3MBTL1–H3K9me1 peptide binding. AID 485360; also: % is scaled to controls: 0 for no effect and ±100 for the full control effect; nearly all actives have a fitted effect of over 60% in size
Target sequence (Q9Y468 whole entry, looked up): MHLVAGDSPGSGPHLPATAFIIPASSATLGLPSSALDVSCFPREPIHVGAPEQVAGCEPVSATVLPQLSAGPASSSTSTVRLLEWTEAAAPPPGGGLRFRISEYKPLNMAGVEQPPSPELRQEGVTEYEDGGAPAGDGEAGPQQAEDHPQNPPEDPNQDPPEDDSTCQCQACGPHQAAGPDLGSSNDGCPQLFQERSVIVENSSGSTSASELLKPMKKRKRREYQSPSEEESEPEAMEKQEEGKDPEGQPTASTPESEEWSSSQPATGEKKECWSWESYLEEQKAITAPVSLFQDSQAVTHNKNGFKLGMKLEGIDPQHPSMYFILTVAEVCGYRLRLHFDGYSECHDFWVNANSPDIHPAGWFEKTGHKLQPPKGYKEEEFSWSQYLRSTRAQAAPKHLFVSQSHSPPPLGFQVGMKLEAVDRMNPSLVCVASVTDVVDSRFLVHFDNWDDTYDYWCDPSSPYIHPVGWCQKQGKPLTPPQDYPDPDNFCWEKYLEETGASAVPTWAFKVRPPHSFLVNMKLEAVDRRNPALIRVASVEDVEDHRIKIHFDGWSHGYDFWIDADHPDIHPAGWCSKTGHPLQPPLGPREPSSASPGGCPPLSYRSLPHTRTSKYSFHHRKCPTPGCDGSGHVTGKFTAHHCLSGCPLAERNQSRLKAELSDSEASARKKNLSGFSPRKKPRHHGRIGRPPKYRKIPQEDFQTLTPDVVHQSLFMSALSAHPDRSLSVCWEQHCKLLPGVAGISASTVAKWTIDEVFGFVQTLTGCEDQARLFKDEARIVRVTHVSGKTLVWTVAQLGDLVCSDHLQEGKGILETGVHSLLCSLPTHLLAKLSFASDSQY
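First, the protein-peptide complex forms for 30 min at room temperature (L3MBTL1 50 nM, biotinylated H3K9me1 peptide 75 nM). Next, compounds are pin-transferred and incubated 30 min. Finally, AlphaScreen beads are added and read after 30 min.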
G9a block: blocks human histone lysine methyltransferase G9a. 8.8% of 350,000 active. G9a H3K9 monomethylation, AlphaScreen, 2 h. AID 504332. Q96KQ7. Potency, µM (top dose mostly 102 µM), without a hit: top-dose activity, negative = inhibition, most hits filed as inhibitors; also: % is scaled to controls: 0 for no effect and ±100 for the full control effect; nearly all actives have a fitted effect of over 75% in size
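AlphaScreen read-out: biotin-H3K9 peptide (500 nM) methylation by 20 nM enzyme with 20 uM SAM, 2 h at room temperature after 15 min compound preincubation; anti-monomethyl H3K9 antibody plus donor/acceptor beads, 10 min dark.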
Starred values were filed as active, the others as inactive; ? = inconclusive; nt = not tested or not shown; [ ] = another dose, or the depositor's remark. A selection: hits, their analogues and other compounds. The true share with any hit is near 10%. Calls follow the shape of the dose curve; as a rule, active = well fitted curve in the direction sought with a large enough effect; inconclusive = small, poorly fitted or top-dose-only effect, or another doubt; inactive = no such curve, though single readings can be large; an effect the other way counts as inactive or inconclusive. Potency is read from the fitted curve at half-maximal effect.

SMILES | BAZ2B inh | HP1b binding inh | GLS inhibitor | JMJD2A Tudor | L3MBTL1 inh | G9a block
CC1CCCN(C(=O)c2ccc3c(c2NCCO)C(=O)c2ccccc2C3=O)C1 (stereo unspecified) | 40µM* | 50µM* | 5% | 45µM* | nt | 2%[12.7 µM]
COc1ccc(NC(=O)Cn2c(=O)n(-c3ccc(OC)cc3)c(=O)c3sc4ccccc4c32)cc1 | -5% | 59% | 0% | -17% | nt | -4%[59 µM]
CCc1ccccc1NC(=O)Cn1nc(C)c2nn(-c3ccc(Cl)cc3)c(C)c2c1=O | 3% | 30%[57 µM] | 6% | -6% | nt | -2%[59 µM]
CCSc1ncc(Cl)c(C(=O)N(Cc2ccc(N(C)C)cc2)Cc2ccco2)n1 | 10µM* | ? | 4% | 18µM* | nt | 13µM*
C/C(=C(\CCO)SSCC1CCCO1)N(C=O)Cc1cnc(C)nc1N (stereo unspecified) | nt | nt | -1% | nt | nt | nt
COc1ccc(NC(=O)C(=O)NCCc2sc(-c3ccc(Cl)cc3)nc2C)cc1 | 3% | 31% | -4% | 5% | nt | 4%[59 µM]
Cc1ccc(OCCn2nnc3sc4c(c3c2=O)CCC(C(C)(C)C)C4)cc1 (stereo unspecified) | -1% | 37% | -3% | -11% | nt | 8%[59 µM]
O=C(O)c1ccccc1-c1ccccc1C(=O)Nc1cccc(Br)c1 | -25% | -24% | 0% | -16% | 8% | 45µM*
Cc1cc(C)c(NS(=O)(=O)c2cccc3cccnc23)c(C)c1 | 1% | 35% | -4% | -14% | nt | ?
Cc1cccc(NNC(=O)c2c(F)cccc2Cl)c1 | -9% | 54% | 22% | -3% | 4% | 71µM*
O=C(Nc1cccnc1)C12CC3CC(CC(C3)C1)C2 | -11% | 27% | 6% | -14% | 2% | -3%
O=C(CO)N/N=C/c1ccccc1F | 2% | 33% | 1% | -8% | -1% | 25%
COc1cc(C(C(=O)NC2CCCCC2)N(Cc2cccs2)C(=O)Cc2c[nH]c3ccccc23)cc(OC)c1OC (stereo unspecified) | -2% | 17% | -2% | -14% | -6% | 11%
O=C(Nc1ccc(Cl)c(C(F)(F)F)c1)C(Cc1ccccc1)NS(=O)(=O)c1cccc2nsnc12 (stereo unspecified) | nt | 24% | 0% | -13% | nt | -1%[59 µM]
O=C1CCCC2=C1C(c1ccc3c(c1)OCO3)c1c([nH]n(-c3ccccc3)c1=O)N2 (stereo unspecified) | -4% | -4% | 21% | -23% | -6% | 40µM*
O=C(CC1N=C2c3ccccc3N=C(SCc3cccc(F)c3)N2C1=O)NCc1ccc2c(c1)OCO2 (stereo unspecified) | ? | -14% | 1% | -27% | nt | 1%[59 µM]
COc1ccc(C(=O)O)cc1NC(=S)NC(=O)c1ccc(-c2ccc(Cl)cc2)o1 | ? | -21% | 10% | ? | nt | 45µM*
CCC(c1nnnn1Cc1ccc2c(c1)OCO2)N1CCN(c2ccc(OC)cc2)CC1 (stereo unspecified) | 32µM* | -42% | 41% | ? | -28% | 40µM*
CCCCNC(=O)Cn1c(SCc2ccccc2C)nc2ccncc21 | nt | 19%[57 µM] | nt | -6%[57.1 µM] | nt | nt
Cc1cccc(N/N=C/c2ccccc2O)c1 | 14% | -11% | ? | ? | 12% | 1.6µM*
CCNc1nc(NC(C)C)nc(N(C#N)CCOc2ccccc2)n1 | 13% | 56% | -1% | -9% | nt | 13µM*
Cc1cc(NC(=O)c2cc(-c3ccccn3)nc3ccc(Br)cc23)no1 | 71µM* | 33% | 7% | -12% | nt | nt
COc1ccc(C(=O)/C=C/c2ccc(N3CCCCC3)c([N+](=O)[O-])c2)c(OC)c1 | 8.9µM* | 16µM* | -2% | 10µM* | ? | 8.9µM*
CCOc1ccc(C(=S)N2CCCC2)c(OCC)c1 | -20% | -21% | 19% | -23% | -5% | 10µM*
COc1cccc(NC(=O)C2CCCN(c3ncnc4onc(-c5ccc(F)cc5)c34)C2)c1 (stereo unspecified) | 7%[57.1 µM] | 34% | 0% | -7% | nt | 4%[59 µM]
